Rows were chosen to be rich in hits. Some 12% of all compounds tested hit in one or more screens of this group.
AMA1-RON2 inh – disrupts binding of P. falciparum AMA1 to RON2; AlphaScreen AMA1-biotinylated RON2 peptide binding; Potency, µM (doses to about 58.2 µM), without a hit: top-dose activity change, negative = inhibition, actives largely listed as inhibitors; hit rate 0.2% among 360,000; AID 720542;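 note: 0% = vehicle wells and -100% = peptide control; nearly all actives have a fitted effect of over 45% in size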
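AMA1 (3D7) with his tag at 25 nM final met compounds first, then biotinylated RON2 peptide at 25 nM; detection used donor plus acceptor beads, 10 µg/mL apiece, read by AlphaScreen after 30 min at room temperature.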
Pf growth 96h – P. falciparum growth inhibition at 96 hours; Potency, µM (series often up to 28.7 µM), for inactives: at the highest dose activity change, negative = inhibition, hits mostly inhibitors; AID 504834; P. falciparum luciferase reporter growth, 96 h; hit rate 6.9% among 320,000; note: % is set by controls: 0 for no effect and ±100 for the full control effect
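Erythrocytes infected with luciferase-expressing P. falciparum were dispensed at 2% hematocrit and 0.05% parasitemia (final), then incubated with compounds 96 hours at 37 C in 5% CO2. Luminescence after detection reagent addition reported growth.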
SARS PLP yeast – inhibitors of SARS-CoV papain-like protease in yeast; S. cerevisiae expressing SARS-CoV PLpro, growth rescue; hit rate 0.19% among 330,000; AID 485353; Potency, µM (top dose mostly 32.9 µM), for inactives: at the highest dose activity, positive = growth rescue, usual class: activators; calls by dose curve; note: 0% is about no effect; nearly all actives have a fitted effect of over 55% in size
NS1 inh – inhibitors of influenza NS1 protein function; hit rate 0.4% among 270,000; Potency, µM (series often up to 46.1 µM), without a hit: at the top dose activity, positive = more growth; calls by dose curve; note: actives are rising curves; nearly all actives have a fitted effect of over 50% in size
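Growth recovery, yeast-based: influenza A NS1 expressed in S. cerevisiae causes slow growth, and suppressors are detected by OD600. The parent strain without NS1 is used as positive control.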
Pf growth 48h – P. falciparum growth inhibition at 48 hours (one generation); P. falciparum luciferase growth in erythrocytes, 48 h; Potency, µM (top dose mostly 28.7 µM), for inactives: at the highest dose activity change, negative = inhibition, hits mostly inhibitors; hit rate 5.9% among 310,000; AID 504832; note: % is set by controls: 0 for no effect and ±100 for the full control effect
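Parasite viability was followed by luminescence of a genomically integrated firefly luciferase. Cultures held 0.1% parasitemia at 2% hematocrit (final), incubated under 5% CO2 at 37 C.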
HCV inh – blocks hepatitis C virus; Huh7.5.1 HCVcc-Cre infection, luciferase reporter, 44 h; Potency, µM (highest dose often 41.8 µM), inactives show at the highest dose activity change, negative = inhibition, hits mostly inhibitors; hit rate 3.4% among 340,000; note: % is set by controls: 0 for no effect and ±100 for the full control effect
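Antiviral activity was scored by luciferase reporter output from cells infected with HCVcc-Cre (~0.5 moi) in presence of compound, 44 h infection period, cells seeded 1,000/well 4 h prior.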
The depositor's hits bear a star; ? = inconclusive; . = no result shown; [ ] = another dose, or the depositor's remark. Unless noted, calls come from the whole dose curve; as a rule, active = well fitted curve in the direction sought with a large enough effect; inconclusive = small, poorly fitted or top-dose-only effect, or another doubt; inactive = no such curve, though single readings can be large; an effect the other way counts as inactive or inconclusive. Potency is the fitted concentration of half-maximal effect.

SMILES | AMA1-RON2 inh | Pf growth 96h | SARS PLP yeast | NS1 inh | Pf growth 48h | HCV inh
COc1ccccc1/C=C/C(=O)OCCN1C(=O)c2ccccc2C1=O | 11% | 37% | -2% | -4% | 18% | -2%
CSc1ccc(C(=O)N2CCC(CCC(=O)NC3CC3)CC2)cc1 | 0% | -2% | -5% | 0% | -16% | 22%
CC1(C)Cn2c(nnc2-c2cccc(O)c2)S1 | 33% | 12µM* | -1% | 4% | 44% | 3%
Cc1nc(N2CCC(C)CC2)c2c(C)c(C(=O)Nc3ccc(C(F)(F)F)cc3)sc2n1 | -4% | ? | 0% | . | 0.21µM* | 11µM*
Cc1cc(C(=O)N/N=C/c2ccc([N+](=O)[O-])s2)c2ccccc2n1 | 4% | 6% | -5% | -2% | 4.7µM* | 11µM*
CCCc1cc(=O)oc2cc(C)cc(OC(C)C(=O)NCCCn3ccnc3)c12 (stereo not drawn) | 5% | 2.6µM* | 4% | -7% | 4.1µM* | -6%
Cc1ccc(C(=O)NCCNC(=O)c2ccco2)cn1 | 8% | -5% | 2% | 7% | 11% | 12%
Oc1ccccc1C1CC(c2cccs2)=NC(c2cccc(Br)c2)N1 (stereo not drawn) | -2% | 2.6µM* | -21% | . | ? | 22%
Cn1c(N)c(C(=O)COC(=O)c2ccccc2C(=O)c2ccccc2)c(=O)n(C)c1=O | 10% | -113% | 1% | . | 13µM* | 9%
O=C1c2ccccc2C(=O)C1c1ccc(O)cc1 | 15% | ? | 1% | . | 30% | ?
Cc1ccccc1NS(=O)(=O)c1ccc(C(=O)NCCCN2CCCC2=O)cc1 | 7% | 1% | 2% | . | ? | -23%
CCOc1ccc(NC(=O)C2C3CC/C=C\CCC32)cc1 (stereo not drawn) | -3% | ? | 2% | -31% | 77% | 7%
CC(=O)Nc1ccc(NC(=O)C(C)Oc2ccc(Cl)cc2Cl)cc1 (stereo not drawn) | -3% | 26% | ? | -33% | ? | ?
CC(=O)N1CCN(S(=O)(=O)c2cccc(C(=O)Nc3ccccc3N3CCOCC3)c2)CC1 | -5% | ? | 0% | -7% | -24% | -11%
Cc1ccc(Nc2nc(N)nc(CN3CCN(Cc4ccc5c(c4)OCO5)CC3)n2)cc1 | -12% | . | -1% | 2% | 10µM* | -27%
Cc1ccc(CSCC(=O)N(C)CC(=O)Nc2ccccc2C(F)(F)F)cc1 | 3% | -14% | 3% | . | -9% | -1%
Cc1ccc(C(=O)Nc2cc(Cl)ccc2N2CCCCC2)s1 | 10% | ? | -14% | -5% | . | ?
O=C(CCS(=O)(=O)c1cccc2nonc12)NCc1ccc(Cl)cc1 | 4% | -2% | 2% | . | -7% | 13%
Cc1cc(C(=O)N/N=C/c2ccc([N+](=O)[O-])cc2)c2ccccc2n1 | 11% | -16% | 0% | 3% | 8% | -3%
Cc1ccc(S(=O)(=O)Nc2cc(C(=O)NCCN3CCCC3)ccc2N2CCCCC2)cc1 | -1% | . | 8% | 6% | 12µM* | -27%
CN1CC(=O)N2C(c3ccc(Cl)cc3)c3[nH]c4ccccc4c3C[C@H]2C1=O (stereo partly drawn) | -10% | 13µM* | 2% | 2% | 8.3µM* | -6%
COc1ccc(-c2cn(-c3ccc(C)cc3C)c(=O)[nH]2)cc1OC | 14% | ? | -9% | . | 10% | 11µM*
NC1(C(=O)O)CCc2cc(C(=O)O)ccc21 (stereo not drawn) | . | . | . | -1% | . | .
COC(=O)c1ccc(/C=C2\SC(=S)N(CCCC(=O)N3CCOCC3)C2=O)cc1 | 1% | . | . | . | . | 4%
CCc1ccc(NC(=O)c2ccccc2SC)cc1 | -1% | 42% | 0% | -3% | -26% | 2%
COCCOC(=O)C1=C(C)N(c2ccccc2)C(=S)NC1c1ccccc1C(F)(F)F (stereo not drawn) | 25% | ? | 21% | . | -20% | 5%
COc1ccccc1C(=O)N1CCN(S(=O)(=O)c2ccccc2)CC1 | 5% | 5% | 0% | -16% | 3% | 3%
